# According to PubChem BioAssay (EPA / NIEHS):
# Values joined by “and” are separate entries in the source; they are usually repeats but may differ in a detail not shown here. Equal entries are not always repeated. A structure can be active in one record and inactive in another. Active and inactive are the calls of the source. Rule for the calls: active = hit-call score of the fitted dose curve at least 0.9, where 1 is the maximum; inactive = score below 0.9.
# Read-out: Cytochrome P450 (CYP1A1), CYP1A1 (gene 1543)
# Assay: LTEA_HepaRG_CYP1A1: Life Technologies and Expression Analysis (LTEA) Assay for Cytochrome P450 (CYP1A1) using HepaRG (AID 2283454)
# Conditions: mRNA level, 48 h; actives raise or lower the signal
# Method: LTEA_HepaRG is a cell based, multiplexed-readout assay that uses HepaRG, a human liver cell line, with measurements taken at 48 hours after chemical dosing on a 96-well plate.LTEA_HepaRG_CYP1A1 is one of 102 assay component(s) measured in the LTEA HepaRG cell culture assay. It is a marker of NR mediated metabolism.Data from the assay component LTEA_HepaRG_CYP1A1 was analyzed into 1 endpoint. This assay endpoint, LTEA_HepaRG_CYP1A1, was analyzed with bidirectional fitting relative to DMSO as the negative control and baseline of activity. Using a type of inducible reporter, measures of mRNA induction for gain or loss-of-signal activity can be used to understand regulation of transcription factor activity. To generalize the intended target to other relatable targets, this assay endpoint is annotated to the cyp intended target family, where the subfamily is xenobiotic metabolism.
# A total of 1060 chemcials from the ToxCast library were tested in eight-point concentration-response experiments. Cell culture and cytotoxicity assays were conducted at Thermo Fisher Scientific's Custom Services facility (Madison, WI). A single lot of human HepaRG cells (Thermo Fisher Scientific, Frederick, MD) was used for the cell culture experiments. 96-well format collagen type I coated plates of human HepaRG cells were prepared using established methods. Briefly, cryopreserved HepaRG cells were thawed, plated at a density of approximately 100,000 cells/well in HepaRG Thaw, Plate, and General Purpose media (HPRG770, Thermo Fisher Scientific), and incubated for 48 hours. 0.5% DMSO was selected as vehicle control to balance the requisite need of DMSO in HepaRG cultures to maintain differentiation (for example, baseline metabolism, proportions of hepatocytes vs. cholangiocytes), while enabling further hepatic receptor pathway activation (for example, PXR and CAR) in response to chemical exposure. 48 hours after plating, the culture medium was replaced with HepaRG Serum-Free Incudtion Media. Cells were exposed to each test chemical in duplicate and maintained in CO2 incubators for another 48 hours. Chemical plates were thawed to room temperature and 200x concentrations of treatment groups were prepared. 8-point conentration-reponse curves were made with the highest exposure at 100 uM, followed by half-log dilutions, all in 0.5% DMSO. Each test plate contained variouse controls, induction positive controls (1mM phenobarbital), cytotoxicity positive controls ([…] aflatoxin B1), vehicle controls (0.5% DMSO), and total lysis controls (0.5% DMSO). Cell morphology images were taken using an Essen IncuCyte FLR automated microscope, with six 96-well plates imaged in about 24 minutes. Images were captured and exported and JPEG files. Spent culture media was transfered to black-well plates for the LDH assay, and remaining media was sorted at -80 C for later use. Cells were treated with RLT buffer and frozen until shipped for gene expression analysis. Total RNA was isolated from the cell suspension in 75 uL of Buffer RLT (Qiagen, Germantown, MD 20874) by Quintiles/Expression Analysis (Durham, NC) using a custom isolation procedure. Total RNA from each plate well was transferred to a preamplification plate. Fluidigm's 96.96 Dynamic ArrayTM (Fluidigm, Amsterdam, the Netherlands) technology was used for gene expression analyses by quantitative reverse transcription polymerase chain reaction (qRT-PCR, performed by Quintiles/Expression Analysis, Durham, NC)89. Standard TaqManTM Assays (Applied Biosystems/ThermoFisher Scientific, Foster City, CA) were used to assess the expression of 93 genes selected based on their selectivity and sensitivity to important hepatic receptors known to be modulated by environmental chemicals; importance in human hepatocyte functionality; and hepatotoxicity. […]
Compound,AC50,outcome
CCOC(=O)C(C)Oc1ccc(Oc2cnc3cc(Cl)ccc3n2)cc1 (stereo not given),18.5 µM (active),–
CC(=O)S[C@@H]1CC2=CC(=O)CC[C@]2(C)[C@H]2CC[C@@]3(C)[C@@H](CC[C@@]34CCC(=O)O4)[C@H]12,–,inactive
CC1(C)C(C=C(Cl)Cl)C1C(=O)OCc1cccc(Oc2ccccc2)c1 (stereo not given),35.9 µM (active),–
CCCCCOC(=O)COc1cc(N2C(=O)C3=C(CCCC3)C2=O)c(F)cc1Cl,0.00329 µM (active),–
CCCCOC(=O)C(C)Oc1ccc(Oc2ccc(C(F)(F)F)cn2)cc1 (stereo not given),9.92 µM (active),–
CSC(=O)c1cccc2nnsc12,50 µM (active),–
C[C@]12C[C@H](O)[C@H]3[C@@H](CCC4=CC(=O)CC[C@@]43C)[C@@H]1CC[C@@H]2C(=O)CO,50 µM (active),–
COC(=O)c1ccc(I)cc1S(=O)(=O)NC(=O)Nc1nc(C)nc(OC)n1,62.4 µM (active),–
C#CCOC(=O)[C@@H](C)Oc1ccc(Oc2ncc(Cl)cc2F)cc1,33 µM (active),–
O=C(O)c1ccccc1,51.2 µM (active),inactive
CCOC(=O)c1ccc(O)cc1,–,inactive
C#C[C@]1(O)CC[C@H]2[C@@H]3CCC4=CC(=O)CC[C@@H]4[C@H]3CC[C@@]21CC,–,inactive
CCCCOC(=O)[C@@H](C)Oc1ccc(Oc2ccc(C(F)(F)F)cn2)cc1,50.2 µM (active),–
CCCN(CCC)C(=O)SCC,–,inactive
C[C@]12CC[C@@H]3c4ccc(O)cc4C[C@@H](CCCCCCCCCS(=O)CCCC(F)(F)C(F)(F)F)[C@H]3[C@@H]1CC[C@@H]2O (stereo not given in full),–,inactive
CCCCOCCOCCOCc1cc2c(cc1CCC)OCO2,12.9 µM (active),–
CCOC(=O)C(C)Oc1ccc(Oc2nc3ccc(Cl)cc3o2)cc1 (stereo not given),56.7 µM (active),–
CCSC(=O)N(CC(C)C)CC(C)C,50 µM (active),–
O=C(Nc1ccc([N+](=O)[O-])cc1Cl)c1cc(Cl)ccc1O,0.147 µM (active),–

Compound,AC50,outcome
COC(=O)c1ccccc1C(=O)O,–,inactive
CCN(Cc1c(F)cccc1Cl)c1c([N+](=O)[O-])cc(C(F)(F)F)cc1[N+](=O)[O-],14.8 µM (active),–
CCC(C)OC(=O)N1CCCCC1CCO (stereo not given),64 µM (active),–
CCNc1nc(N)nc(Cl)n1,–,inactive
O=C(O)C1(C(=O)Nc2ccc(Cl)cc2Cl)CC1,50 µM (active),–
CN(C)C(=O)Nc1ccc(Cl)c(Cl)c1,27 µM (active),–
N[C@@H](Cc1cc(I)c(Oc2ccc(O)c(I)c2)c(I)c1)C(=O)O,0.0392 µM (active),–
CCCOC(=O)NCCCN(C)C,–,inactive
O=C(c1ccccc1)C1CCCCC1,–,inactive
CCN(CC)C(=O)c1cccc(C)c1,50 µM (active),–
C=CCOC(Cn1ccnc1)c1ccc(Cl)cc1Cl (stereo not given),12.1 µM (active),–
CCCCC(CC)CN1C(=O)C2C3C=CC(C3)C2C1=O (stereo not given),12.6 µM (active),–
CCOC(=O)NCCOc1ccc(Oc2ccccc2)cc1,50 µM (active),–
CCCN(CCC)c1c([N+](=O)[O-])cc(C(F)(F)F)c(N)c1[N+](=O)[O-],9.51 µM (active),–
N#CSCSc1nc2ccccc2s1,49.4 µM (active),–
CC(C)(c1ccc(O)cc1)c1ccc(O)cc1,11.7 µM (active),inactive
CCCCCCC(C)OC(=O)COc1nc(F)c(Cl)c(N)c1Cl (stereo not given),–,inactive
S=C(S)NCCNC(=S)S.[Mn+2].[S-]C([S-])=NCCN=C([S-])[S-].[Zn+2],116 nM (active) and 122 nM (active),–
c1ccc(Nc2ccccc2)cc1,–,inactive
